# Source: PubChem
# Many of the other results were omitted from the sample, so hits are more common in it than they were.
# IL-1B inflam inh: inhibitors of inflammasome signaling (IL-1 beta secretion) | THP-1 LPS/ATP IL-1B secretion, AlphaLISA, 16 h; hits give low values | activity change, % at 57.5 µM | 360,000 tested, 4.7% active | AID 743279; in the data active means activity change below about -50%; inconclusive means mostly about -30% to -49%
#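 THP-1 cells pretreated 1 hr with compounds (up to 57.5 uM final), then stimulated with LPS (250 ng/mL final) plus ATP (1.25 mM final); secreted IL-1B measured by AlphaLISA after 16 hr, decreased signal indicating inhibition.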
# DT40 TDP1 CPT: DT40-hTDP1 cell growth loss with CPT | chicken DT40 Tdp1-/-;hTDP1 cells + 20 nM CPT, ATP luminescence, 48 h | Potency, µM (titrated, usually from 46.2 µM), without a hit: at the highest dose activity change, negative = growth inhibition, most hits filed as inhibitors | 420,000 tested, 12% active | AID 686979; further: potency means the concentration at half of the fitted maximal effect; nearly all actives have a fitted effect of over 55% in size
#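 Chicken DT40 Tdp1-/- cells stably complemented with human TDP1 were seeded at 400 cells/well in medium containing 20 nM camptothecin, exposed to pin-transferred compounds, and grown at 37 °C for at least 48 hr. Viability was read as ATP luminescence.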
# TDP1 cell noCPT: qHTS for Inhibitors of human tyrosyl-DNA phosphodiesterase 1 (TDP1): qHTS in cells in absence of CPT; DT40 Tdp1-/- hTDP1 cells, no CPT, ATP luminescence, 48 h; 420,000 tested, 15% active; Potency, µM (doses to about 46.2 µM), for inactives: at the highest dose activity change, negative = growth inhibition, usual class: inhibitors; further: potency means the concentration at half of the fitted maximal effect; nearly all actives have a fitted effect of over 55% in size
#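 A cellular qHTS used chicken DT40 cells lacking endogenous Tdp1 but carrying stably transfected human TDP1. Compounds were applied without camptothecin, and cell growth kinetics were judged by ATP-dependent luminescence after ≥48 hr.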
# HT1080 IDH1KD tx: toxicity to HT-1080 IDH1 knockdown cells (counter line); HT-1080 IDH1 knockdown viability, ATP luminescence, 48 h; Potency, µM (highest dose often 46.1 µM), for the others: top-dose activity, negative = toxicity, most hits filed as cytotoxic; 360,000 tested, 2% active; AID 686971;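 further: potency means the concentration at half of the fitted maximal effect; 0% = DMSO wells and -100% = cell-free medium wells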
#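 After a 2 h attachment period, IDH1KD HT-1080 cells took pin-transferred compound for 48 h at 37 °C; ATP-based luminescence after 10 min room-temperature reagent incubation reported viability.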
# ALOX12 inh: ALOX12 (human) lipoxygenase inhibition. purified 12hLO, xylenol orange hydroperoxide absorbance. Potency, µM (series often up to 108 µM), for inactives: at the top dose activity change, negative = inhibition, hits mostly inhibitors. AID 1671190. 580,000 tested, 1.1% active; further: potency means the concentration at half of the fitted maximal effect
# Target sequence (P18054 whole entry, looked up): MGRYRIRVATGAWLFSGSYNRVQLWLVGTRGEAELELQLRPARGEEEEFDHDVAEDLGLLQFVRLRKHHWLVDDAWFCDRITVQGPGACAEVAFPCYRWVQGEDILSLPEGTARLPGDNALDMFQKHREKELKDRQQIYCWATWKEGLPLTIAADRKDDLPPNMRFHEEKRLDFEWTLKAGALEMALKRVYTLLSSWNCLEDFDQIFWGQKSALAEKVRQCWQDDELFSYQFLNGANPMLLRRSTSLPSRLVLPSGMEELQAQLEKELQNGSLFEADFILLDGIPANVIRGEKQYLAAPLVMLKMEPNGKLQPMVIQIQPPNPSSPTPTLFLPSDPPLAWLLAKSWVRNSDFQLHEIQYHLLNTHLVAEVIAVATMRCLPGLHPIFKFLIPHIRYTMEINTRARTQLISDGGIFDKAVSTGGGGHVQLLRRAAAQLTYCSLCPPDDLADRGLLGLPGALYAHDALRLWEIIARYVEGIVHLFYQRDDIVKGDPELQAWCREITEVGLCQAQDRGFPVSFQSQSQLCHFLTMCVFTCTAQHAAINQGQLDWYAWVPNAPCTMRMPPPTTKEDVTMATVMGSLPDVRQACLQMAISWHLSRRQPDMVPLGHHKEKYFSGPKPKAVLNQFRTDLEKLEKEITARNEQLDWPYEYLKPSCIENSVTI
#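 Purified human 12hLO at 150 nM in 25 mM Hepes, 0.01% Triton X-100, pH 7.0, preincubated 15 min at room temperature with compound. Reaction started with 40 uM arachidonic acid, 30 min at room temperature. Hydroperoxide measured by Fe-xylenol orange, 573/405 nm absorbance ratio.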
# HT1080-NT tox: kills 2HG-producing HT-1080-NT fibrosarcoma cells | AID 686970 | Potency, µM (doses to about 46.1 µM), inactives show at the highest dose activity, negative = less viability, hits mostly cytotoxic | HT-1080-NT fibrosarcoma viability, CellTiter-Glo ATP luminescence, 48 h | 360,000 tested, 1.6% active;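 further: NT is the 2HG producing partner of a matched IDH1 knockdown line; potency means the concentration at half of the fitted maximal effect; 0% = DMSO-treated cells and -100% = media-only wells without cells; nearly all actives have a fitted effect of over 55% in size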
#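 Toxicity toward the 2HG-producing NT line was scored as %Activity, normalised to DMSO and no-cell wells, from CellTiter-Glo luminescence after 48 hours' treatment.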
# * hit, by the source's call; ? = inconclusive; . = not tested or not shown; [ ] = another dose, or the depositor's remark. Unless noted, the call rests on the fitted dose curve; in most records, active means well fitted curve in the direction sought with a large enough effect; inconclusive means small, poorly fitted or top-dose-only effect, or another doubt; inactive means no such curve, though single readings can be large; an effect the other way counts as inactive or inconclusive. Unless noted, on the % scale 0 is the no-effect control and ±100 the full control effect.
SMILES,IL-1B inflam inh,DT40 TDP1 CPT,TDP1 cell noCPT,HT1080 IDH1KD tx,ALOX12 inh,HT1080-NT tox
COc1ccc(C=C2Cc3ccccc3C2=O)cc1,18,-11%,?,-10%,6%,-1%
Cc1ccc(C(=O)N2CC[C@@H]3CN(S(C)(=O)=O)[C@@H]3C2)cc1C,.,.,.,.,2%,.
CC(C)(C)[C@@H]1COC(=O)[C@@H](Cc2ccc(F)cc2)CC/C=C\C[C@@H](CC(=O)N(CCO)Cc2ccccc2)C(=O)N1,-18,23µM*,?,0%,9%,0%
CCc1ccc(CN2CCC(C(=O)Nc3cccc(-c4nnc(C)s4)c3)CC2)o1,-1,?,-9%,-12%,.,-1%
O=C(NCc1cccnc1)c1ccc2c(c1)N(Cc1ccccc1)CCS2,-21,?,?,-24%,?,-24%
COc1ccc(CNC(=O)Cc2csc(NC(=O)Nc3ccccc3OC)n2)cc1,?,?,15µM*,-15%,0%,-3%
CCOc1cccc(N(C(=O)CCC(=O)Nc2cc(C)on2)C(C(=O)NC(C)(C)C)c2ccc(OC)cc2)c1 (stereo not drawn),10,29µM*,?,-26%,16%,-5%
CCn1cc(CN2CCC(C(=O)Nc3ccc(Oc4ccccc4F)cc3)CC2)cn1,24,?,21µM*,-29%,?,-14%
CCCn1c(C2CCCN2c2nc(-c3ccc(C)cc3)cs2)nc2ccccc21 (stereo not drawn),27,?,?,?,-9%,?
CSc1nnc(NC(=O)c2cc(=O)c3cc(Cl)c(C)cc3o2)s1,.,.,.,.,-2%,.
COc1ccc(Cl)cc1NC(=O)c1cn(C2CCCCC2)c(=O)c2c1c1ccccc1n2C,.,?,?,.,-21%,.
Cc1ccccc1N(C)C1CN(C(=O)c2ccccn2)C1,.,.,.,.,3%[12.5 µM],.
CC(C)NC(=S)NNc1nc2ccccc2s1,3,1.5µM*,2.9µM*,-7%,?,-8%
COC(=O)N1CCC2(CCCN(C(c3ccccc3)c3ccccc3)C2)CC1,.,13%,-25%,.,-11%[57.4 µM],.
Cc1ncc(CO)c(/C=N/NC(=O)c2cc(Br)ccc2O)c1O,95,16µM*,16µM*,?,-29%,?
COCCn1c2c(c(=O)[nH]c1=O)C(c1ccccc1C)C1=C(N2)c2ccccc2C1=O (stereo not drawn),.,.,.,.,103%,.
Cc1ccccc1Nc1c(-c2cccc(O)c2)nc2cnccn12,.,.,.,.,-7%,.
COc1ccc(-c2nn(-c3ccccc3)cc2/C=C/C(=O)OCC(=O)Nc2ccccc2C#N)cc1,4,7.3µM*,23µM*,-20%,-20%,-12%
FC(F)(F)c1cccc(CSc2cccc3cccnc23)c1,.,.,.,.,-4%,.
Cc1nn(-c2ccccc2)c(C)c1C(=O)OCC(=O)NC12CC3CC(CC(C3)C1)C2,-30,?,23µM*,-28%,?,2%[9.24 µM]
NC(=O)NC(=O)CSc1nnc(-c2ccccc2)c(-c2ccccc2)n1,.,.,.,.,-50%,.
CCOc1ccc(-n2c(=S)sc3c(=O)[nH]c(SCC(=O)NCc4ccco4)nc32)cc1,14,0%,-6%,-9%,?,13%
O=C(CSc1nc2c(cnn2-c2cccc(Cl)c2)c(=O)[nH]1)NCC1CCCO1 (stereo not drawn),14,7%,21%,3%,-4%,0%
N#Cc1ccnc(-c2nnc3ccc(NC4CC4)nn23)c1,.,.,.,.,-3%[176 µM],.
COc1ccc(C2C(=O)N(C3CCCCC3)CC(=O)N2Cc2ccco2)cc1 (stereo not drawn),0,-25%,?,-22%,?,-3%[9.24 µM]
SMILES,IL-1B inflam inh,DT40 TDP1 CPT,TDP1 cell noCPT,HT1080 IDH1KD tx,ALOX12 inh,HT1080-NT tox
COC(=O)c1ccc(NC(=O)CSC2=Nc3ccccc3C3CC=NN23)cc1 (stereo not drawn),1,23µM*,23µM*,-3%,.,-7%
CCCCN(C(=O)c1ccc(N2CCCC2=O)cc1)c1c(N)n(CCCC)c(=O)[nH]c1=O,-2,2%,-15%,-1%,?,2%
S=C(NCCc1ccccc1)NC1CCCc2ccccc21 (stereo not drawn),.,.,.,.,14µM*,.
FC(F)(F)c1cccc2c(N3CCC4(CCCN4Cc4ncc[nH]4)CC3)ccnc12,.,.,.,.,160%,.
Cc1ccc(NC(=O)c2cc(C(C)(C)C)nn2Cc2ccccc2)cc1,-81*,?,29µM*,?,11%,?
CCCCCCCCN1C(=O)[C@H](CC(=O)NCCCC)C[C@@]2(C(=O)OC)CC(C)(C)CC=C12,15,10µM*,12µM*,?,?,?
CC(=O)NC1(C)CCN(Cc2ccccc2-c2ccccc2Oc2ccccc2)C1 (stereo not drawn),.,.,.,.,35µM*,.
COc1cccc(C(=O)N2CCC(C(=O)Nc3cccc(Cl)c3)CC2)c1,.,10µM*,23µM*,.,7%,.
CCCCOc1ccc(C(O)C(CN2CCOCC2)c2ccccc2)cc1 (stereo not drawn),11,-22%,-15%,-9%,3%,6%
